High-throughput results as filed in PubChem.
Tb hexokinase: blocks Trypanosoma brucei hexokinase 1 activity; 220,000 compounds, 0.11% hits; recombinant TbHK1, G6PDH-coupled NADH A340; inhibition, % at 10 µM;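 active = inhibition of 50% or more in the single-dose primary screen; inactive = inhibition below 50%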
Insulin prom up: MIN6 insulin promoter up-regulation; MIN6 insulin promoter-GFP reporter, high-content imaging; active compounds read high; z-score at 5 µM; 190,000 compounds, 0.3% hits;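 active = z-score above 3 at 5 µM with at least 500 cells counted in the well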
INS promoter inh: TRM-6 insulin promoter activity inhibition; TRM-6 cells (human fetal islet line), insulin promoter-eGFP reporter, imaging; reporter expression induced with tamoxifen; inhibition, % at 2 µM; 130,000 compounds, 0.9% hits;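 active = inhibition above the mean plus 3 SD, with well images judged a real hit on visual review, cut at about 60% in these data, passing the limit was not always enough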
HSV replic up: increases HSV replication in cells. HSV replication augmentation in cells, fold increase. maximum fold increase. 220,000 compounds, 0.005% hits. AID 1956; in the data active = maximum fold increase above about 1.5; tested in PC3 cells
ROMK mod: modulates human ROMK potassium channel activity | B-score at 10 µM | 130,000 compounds, 2% hits | P48048 | AID 1918 | Tet-inducible ROMK, thallium flux fluorescence; actives lie on both sides;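 active = signal ratio slope over the read window, or its plate-corrected B-score, at least 3 SD from the plate mean, either direction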;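 note: B-score of the F/F0 ratio slope over 7 to 12 s after thallium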
Target sequence (P48048 whole entry, looked up): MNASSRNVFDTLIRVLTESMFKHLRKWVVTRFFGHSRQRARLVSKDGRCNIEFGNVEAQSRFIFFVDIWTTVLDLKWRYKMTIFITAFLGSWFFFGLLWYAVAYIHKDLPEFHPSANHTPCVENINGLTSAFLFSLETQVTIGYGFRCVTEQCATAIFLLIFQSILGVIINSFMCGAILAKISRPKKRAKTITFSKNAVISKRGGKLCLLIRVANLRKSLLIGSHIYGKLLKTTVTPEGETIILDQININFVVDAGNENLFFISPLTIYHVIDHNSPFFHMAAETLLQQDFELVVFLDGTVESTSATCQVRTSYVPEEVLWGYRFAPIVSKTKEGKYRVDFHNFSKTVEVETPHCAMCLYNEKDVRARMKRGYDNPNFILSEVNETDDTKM
* marks the source's active call; other numbers are inactive results; i = inactive; ? = inconclusive; . = no result given. Only a selection was taken, and hits are over-represented in it overall.

SMILES	Tb hexokinase	Insulin prom up	INS promoter inh	HSV replic up	ROMK mod
O=C(NC(=S)N(CCCCO)C1CCCCC1)c1sc2ccccc2c1Cl	9	-1.1	.	i	3.1*
O=C1Cc2cc(CCN3CCN(c4nsc5ccccc45)CC3)c(Cl)cc2N1	.	-0.12	.	.	.
Cc1c(C(=O)NCc2cccnc2)oc2ccc(S(=O)(=O)N3CC(C)CC(C)C3)cc12 (stereo not given)	-2	0.54	40	.	.
O=C(Nc1ccc(C(=O)OC[C@@H]2CCCN3CCCC[C@H]23)cc1)c1cccc(Br)c1	5	-0.77	19	i	0.3
Cc1ccc(C2=NNC3(CCOC(C)(C)C3)S2)cc1 (stereo not given)	1	0.39	.	i	2.5*
C[C@@H]1CN(c2nc3nonc3nc2N2CCSCC2)C[C@H](C)O1	-33	0.6	.	i	0.62
CC1=NOC(=O)/C1=C/c1ccc(-c2ccc(Cl)cc2)o1	11	.	10	i	-2.7*
COCCSc1ccccc1C(=O)N1CCN(Cc2ccccc2)CC1	5	-0.69	.	i	-0.024
CCCCn1c(C)nc2c(=O)n(C)c(=O)[nH]c21	6	-0.07	73*	i	.
CC(C)NC(=O)NC(=O)COC(=O)c1cc[n+]([O-])cc1	2	0.66	.	i	-0.12
Cc1c(C(=O)/C=C/N(C)C)nnn1-c1ccc(Cl)cc1C#N	-137	0	.	i	.
Cc1ccc2nc(N3CCN(Cc4nnnn4C4CCCC4)CC3)c(C#N)cc2c1	-3	.	100*	i	.
Cn1ncc2c1ncn1nc(CCc3ccccc3)nc21	2	3.6*	.	i	0.059
Cc1ccc(-c2csc(NC(=O)/C=C/c3ccco3)c2C(=O)O)cc1	-1	0.17	-21	i	-0.57
O/N=C(/CN(O)/C=C1/C=CC=N1)c1cccs1	-19	0.71	-26	i	-5*
CCOc1ccnc(OCC)c1Br	2	0.72	79*	i	0.45
CC1=Nn2c(nnc2-c2ccccc2Cl)SC1	33	-0.43	88*	i	.
Cc1cc(C)c(C#N)c(Oc2ccc(O)cc2)n1	-6	1.1	-114	i	.
CCCC(=O)n1nc(-c2cccnc2)nc1N	4	0.16	94*	i	.
C=CCn1c(SCC(=O)N2CCN(c3ccccc3)CC2)nnc1-c1ccco1	5	-0.33	77*	i	.
CCn1c(S(=O)(=O)O)nc2ccccc21	-5	0.34	.	i	.
N#CC1=C(N)OC2=C(CCc3ccccc32)C1c1ccccc1 (stereo not given)	8	-0.47	-73	i	1.9
Oc1c(/C=C/C=C/C=Nc2ccccc2)sc(=S)n1Cc1ccccc1	8	3.3*	.	i	.
CCCCCCn1c2c(c(=N)c3c1CCC3)CCC2	8	?	4	i	.
O=C(/C=C/c1ccccc1)CC(O)(c1ccccc1)C(F)(F)C(F)F (stereo not given)	-2	-0.32	31	i	-0.36
SMILES	Tb hexokinase	Insulin prom up	INS promoter inh	HSV replic up	ROMK mod
Cc1nc(Cl)sc1C(=O)O	55*	2.2	-67	i	.
O=C(c1ccccc1F)N1CCN(c2ccc([N+](=O)[O-])c3cccnc23)CC1	-7	-0.85	.	i	-3.1
CC(/C=N/NC(=O)Cc1cccs1)=C\c1ccccc1	-14	-0.04	-8	i	-0.3
COC(=O)c1ncccc1SC	7	0.64	-17	i	-0.028
CC(=O)C1=C(C)Nc2ncnn2C1c1ccc(Cl)cc1Cl (stereo not given)	-15	3.5*	.	i	-1.5
O=C(Nc1ccccc1)c1ccc(S(=O)(=O)N2CCCCC2)cc1	-3	-0.16	.	i	.
COC(=O)c1sc2nc(C)nc(SCC(=O)N3CCC(C(=O)O)CC3)c2c1C	-2	0.47	0	i	0.54
CCN(CC)c1ccc(/C=C(\C#N)c2nc(-c3cccs3)c(NC(C)=O)s2)cc1	-2	17*	.	?	.
Cc1nn(Cc2ccccc2)c(Cl)c1C(=O)OCC#N	-2	-0.41	18	i	0.27
Cc1cc(C(=O)NCCc2ccc(S(N)(=O)=O)cc2)no1	2	.	.	i	0.015
O=C(CSc1nc2c(sc3ccccc32)c(=O)n1-c1ccccc1)NCc1ccco1	-8	-0.33	73*	i	.
Cc1cc(C)n2c(=O)c3ccc(Cl)cc3nc2c1C#N	-5	0.73	-83	i	2.5
COC(=O)c1sccc1NC(=O)CC1C(=O)NCCN1C(=O)Nc1ccc(C(F)(F)F)cc1 (stereo not given)	-13	-0.35	.	i	0.71
O=C(NCc1ccc(Cl)cc1)C(=O)NCC1OCCN1C(=O)c1ccc(Cl)cc1 (stereo not given)	4	.	69*	i	0.42
COC(=O)c1ccc(-n2c(C)nc(=O)c(-c3ccccc3)c2C)cc1	-8	0.66	72*	i	.
COc1ccccc1C1CC(c2ccccc2)=NN1S(=O)(=O)c1ccccc1 (stereo not given)	-7	0.08	.	i	.
O=C(c1ccncc1)N(c1ccc2oc3c(c2c1)CCCC3)S(=O)(=O)c1ccc(F)cc1	-4	-0.05	7	i	0.12
Cc1nc(SCC(=O)Nc2c(C)nn(C)c2C)c2cnn(-c3ccccc3)c2n1	3	-0.41	-23	i	.
COc1ccc(S(=O)(=O)N(CC(=O)NCC2CCCO2)c2ccc(F)cc2)cc1OC (stereo not given)	-4	-0.52	-24	i	.
NS(=O)(=O)c1ccc(NC(=O)C2Cc3ccccc3C(=O)O2)cc1 (stereo not given)	8	0.43	71*	i	1
COc1cc(/C=C\C(=O)NCc2ccc3[nH]c(C)cc3c2)cc(OC)c1OC	2	0.3	66*	i	1
O=C(C[n+]1cc(-c2ccc(F)cc2)n2c1CCC2)Nc1nc(-c2ccc(F)cc2)cs1	21	0.15	14	i	.
COc1ccc2nc(NC(=O)c3cccc(S(=O)(=O)N4CCOCC4)c3)sc2c1	-18	-0.9	74*	i	.
CCCNc1ncccc1C(N)=O	-9	-0.5	61*	i	-0.37
COc1ccc2cc(C#N)c(NC(C)C)nc2c1	-5	0.51	86*	i	.
SMILES	Tb hexokinase	Insulin prom up	INS promoter inh	HSV replic up	ROMK mod
COC(=O)/C(=C/c1c[nH]c2ccccc12)NC(C)=O	-41	-0.24	40	i	0.22
O=C(CO/N=C/c1ccc(OC(F)F)cc1)NC1CCCC1	1	0.18	.	i	-0.99
Cc1cc(C)cc(-n2ccnc2SCC(=O)O)c1	-8	-1.1	39	i	0.0076
COc1ccc(-c2nc3ncccn3c2Nc2ccc3c(c2)OCCO3)cc1	-8	0.51	69*	.	-0.5
O=C(COC(=O)c1ccc(Cl)nc1)Nc1ccccc1OC(F)F	1	-0.08	.	i	-0.063
CN(Cc1nc2ccccc2n1C)S(=O)(=O)c1ccc(F)cc1	3	-0.34	93*	i	.
